Reference: PubChem BioAssay (NCATS)
Where “and” joins values, the source holds several entries; their conditions need not be identical. Equal entries are not always repeated. Results filed as inconclusive are left out. Calls of active or inactive are those of the source. The call rests on the fitted dose curve; in most records, active means well fitted curve in the direction sought with a large enough effect; inconclusive means small, poorly fitted or top-dose-only effect, or another doubt; inactive means no such curve, though single readings can be large; an effect the other way counts as inactive or inconclusive.

What was measured:
[1] = MultiTox-Fluor Cytotoxicity Assay - LYMP1-002 - Live Cells (AID 955)
In short: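 LYMP1-002 lymphoblastoid cells; 2500 cells/well; 16 hr compound exposure, 37 C; MultiTox-Fluor reagent 60 min RT; live-cell fluorescence Ex/Em=405/510; qHTS concentration-response, Hill-equation AC50; tetraoctylammonium bromide positive control.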

[2] = MultiTox-Fluor Cytotoxicity Assay - LYMP1-002 - Dead Cells (AID 960); further: nearly all actives have a fitted effect of over 60% in size; further: potency means the concentration at half of the fitted maximal effect
In short: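 Readout: fluorescence at 485/520 from cell-impermeant bis-AAF-R110 cleaved by proteases leaking from damaged cells. LYMP1-002 lymphoblastoid line, 16 hr compound treatment at 37 C, concentration-response in qHTS format; Hill-equation AC50 values.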

[3] = MultiTox-Fluor Cytotoxicity Assay - LYMP1-003 - Dead Cells (AID 961); further: nearly all actives have a fitted effect of over 70% in size
In short: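 LYMP1-003 human lymphoblastoid cells (2500/well) exposed to compound 16 h at 37 C in complete medium; dead-cell protease read with bis-AAF-R110 fluorescence (Ex/Em 485/520) after 60 min at room temperature. Normalized to DMSO and 15 uM tetraoctylammonium bromide; AC50 from Hill fit.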

[4] = MultiTox-Fluor Cytotoxicity Assay - LYMP1-003 - Live Cells (AID 962);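 further: cytotoxic hits lower the live-cell protease signal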
In short: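 Readout: live-cell fluorescence (Ex/Em=405/510) from GF-AFC cleavage after 60 min MultiTox-Fluor reagent at room temperature. Lymphoblastoid LYMP1-003 cells, 16 hr compound treatment, 37 C. Concentration-response fitted to standard Hill equation for AC50.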

[5] = Cell Viability - LYMP1-003 - Assay at 24 hr (AID 963)
In short: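 CellTiter-Glo luminescence (intracellular ATP) read after 24 hr, 37 C compound exposure of 2500 LYMP1-003 human lymphoblastoid cells/well in complete medium; qHTS concentration series; AC50 via standard Hill equation.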

[6] = Cell Viability - LYMP1-003 - Assay at 40 hr (AID 964); further: nearly all actives have a fitted effect of over 60% in size; further: potency means the concentration at half of the fitted maximal effect
In short: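 LYMP1-003 lymphoblastoid cells, 2500/well; 5 hr preincubation, 40 hr compound exposure, 37 C; CellTiter-Glo 30 min RT; luminescence; Hill-fit AC50. Positive control tetraoctylammonium bromide.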

[7] = Cell Viability - LYMP2-003 (AID 965);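 further: cells exposed to compounds for 24 h before reading; nearly all actives have a fitted effect of over 50% in size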; further: potency means the concentration at half of the fitted maximal effect
In short: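 qHTS, human lymphoblastoid line, 2500 cells/well, complete medium. 24 h drug, 37 C. ATP-based luminescent readout; Hill-fit AC50.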

[8] = Cell Viability - LYMP2-004 (AID 966); further: nearly all actives have a fitted effect of over 65% in size; further: potency means the concentration at half of the fitted maximal effect
In short: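 Luminescent ATP read-out (CellTiter-Glo, 30 min RT) after 24 hr compound exposure at 37 C; 2500 lymphoblastoid cells/well, complete medium. Decrease in ATP = cytotoxicity; AC50 from standard Hill model.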

[9] = Cell Viability - LYMP2-009 (AID 968); further: nearly all actives have a fitted effect of over 55% in size; further: potency means the concentration at half of the fitted maximal effect
[10] = Cell Viability - LYMP2-011 (AID 969); further: nearly all actives have a fitted effect of over 60% in size; further: potency means the concentration at half of the fitted maximal effect
In short: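 Luminescent ATP read-out (CellTiter-Glo, 30 min RT) after 24 hr compound exposure at 37 C in human lymphoblastoid cells, 2500 cells/well. Decreasing ATP indicates cytotoxicity; AC50 from standard Hill fit.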

[11] = Cell Viability - LYMP2-013 (AID 970); further: nearly all actives have a fitted effect of over 55% in size; further: potency means the concentration at half of the fitted maximal effect
In short: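 CellTiter-Glo luminescence (cellular ATP) read after 30 min at RT. Cells: human lymphoblastoid line, 2500/well, 24 hr compound exposure at 37 C. Tetraoctylammonium bromide positive control; AC50 via standard Hill fit of qHTS titrations.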

[12] = Cell Viability - LYMP2-015 (AID 971); further: nearly all actives have a fitted effect of over 55% in size; further: potency means the concentration at half of the fitted maximal effect
In short: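 qHTS cytotoxicity: 2500 cells/well, 5 hr 37 C, compound 24 hr 37 C, CellTiter-Glo 30 min RT, luminescence. Loss of ATP = toxicity; AC50 via standard Hill fit.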

[13] = Cell Viability - LYMP2-017 (AID 972); further: nearly all actives have a fitted effect of over 55% in size; further: potency means the concentration at half of the fitted maximal effect
In short: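 Luminescent ATP read-out (CellTiter-Glo, 30 min RT) reports viable cell number. Cells: human lymphoblastoid line, 2500 per well, 5 hr preincubation, 24 hr compound exposure at 37 C. AC50 is derived from qHTS concentration-response data using the standard Hill model.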

[14] = Cell Viability - LYMP2-019 (AID 973); further: nearly all actives have a fitted effect of over 55% in size; further: potency means the concentration at half of the fitted maximal effect
In short: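 qHTS, 1536-well; 2500 cells/well; 5 hr pre-incubation, 24 hr compound exposure, 37 C; CellTiter-Glo added, 30 min RT; luminescence read; AC50 via standard Hill equation.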

[15] = Cell Viability - LYMP2-021 (AID 974); further: potency means the concentration at half of the fitted maximal effect
In short: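 ATP luminescence (CellTiter-Glo, 30 min RT) after 24 h compound exposure at 37 C; 2500 human lymphoblastoid cells/well, 5 h settle beforehand. Cytotoxicity = concentration-dependent ATP drop, AC50 by Hill fit.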

[16] = Cell Viability - LYMP2-023 (AID 975); further: nearly all actives have a fitted effect of over 55% in size; further: potency means the concentration at half of the fitted maximal effect
In short: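 CellTiter-Glo luminescence after 30 min at room temperature; decrease in intracellular ATP reflects toxicity. Cells: human lymphoblastoid line, 2500/well, 24 hr compound exposure at 37 C. AC50 fitted to standard Hill equation from concentration-response.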

[17] = Cell Viability - LYMP2-025 (AID 976); further: series mostly up to about 92 µM
In short: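 CellTiter-Glo luminescence (cellular ATP) after 24 h compound exposure at 37 C; LYMP2-025 human lymphoblastoid cells, 2500/well, complete medium. Tetraoctylammonium bromide positive control. AC50 by Hill equation fit of qHTS concentration-response.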

[18] = molecular target: Alpha-galactosidase (Coffea arabica) (UniProt Q42656); test: Counterscreen for Glucocerebrosidase Inhibitors: qHTS Assay for Coffee Bean alpha-Galactosidase at pH 4.5 (AID 957); further: series mostly up to about 77 µM
In short: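 Fluorogenic read-out: 4-methylumbelliferone at Ex 365/Em 440 nm after NaOH/glycine stop (pH 10). Enzyme 2 nM, 4-MU-alpha-galactoside 80 uM, citrate buffer pH 4.5, 20 min RT; normalized to no-enzyme and enzyme controls.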

[19] = Cell Viability - LYMP2-005 (AID 967); further: series mostly up to about 92 µM
In short: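 Luciferase-based ATP quantitation served as the viability measure in human lymphoblastoid LYMP2-005 cells exposed to test compounds for 24 h at 37 C in complete culture medium. Potency (AC50) was obtained by fitting concentration-response curves with the Hill equation.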

Measured: Potency

Chain of Alpha-galactosidase (Coffea arabica) (Q42656 whole entry, looked up): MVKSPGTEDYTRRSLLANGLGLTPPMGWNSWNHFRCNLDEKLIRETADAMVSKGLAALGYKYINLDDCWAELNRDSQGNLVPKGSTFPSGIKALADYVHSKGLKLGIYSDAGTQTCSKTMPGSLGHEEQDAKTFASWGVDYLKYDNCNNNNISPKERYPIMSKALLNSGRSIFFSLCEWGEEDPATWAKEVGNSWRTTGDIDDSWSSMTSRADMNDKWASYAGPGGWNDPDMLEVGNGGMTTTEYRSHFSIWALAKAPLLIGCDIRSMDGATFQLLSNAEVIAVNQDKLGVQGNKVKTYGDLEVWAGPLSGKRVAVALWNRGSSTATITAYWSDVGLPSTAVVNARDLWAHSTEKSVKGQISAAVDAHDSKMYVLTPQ

OCCOc1ccccc1
inactive: [1] | [2] | [3] | [4] | [5] | [6] | [7] | [8] | [9] | [10] | [11] | [12] | [13] | [14] | [15] | [16] | [17]

Cc1cn[nH]c1
inactive: [18]

CCN(CC)C(=S)SSC(=S)N(CC)CC
inactive: [18]

COc1cc(Cc2cnc(N)nc2N)cc(OC)c1OC
inactive: [18]

N[C@@H](Cc1ccc(N(CCCl)CCCl)cc1)C(=O)O
active: [7] 31.6 µM | [9] 39.8 µM | [10] 39.8 µM | [11] 39.8 µM | [12] 31.6 µM | [13] 39.8 µM | [14] 39.8 µM | [15] 39.8 µM | [16] 39.8 µM
inactive: [1] | [2] | [3] | [4] | [5] | [6]

Cc1ccc(S(=O)(=O)N[C@@H](CCCCN)C(=O)CCl)cc1
inactive: [18]

NCC(O)c1ccc(O)cc1 (stereo unspecified)
inactive: [1] | [2] | [3] | [4] | [5] | [6] | [7] | [8] | [19] | [9] | [10] | [11] | [12] | [13] | [14] | [15] | [16] | [17]

c1ccc2c(c1)Nc1ccccc1S2
inactive: [1] | [2] | [3] | [4] | [5] | [6] | [7] | [8] | [19] | [9] | [10] | [11] | [12] | [13] | [14] | [15] | [16] | [17]

CN(C)CCCN1c2ccccc2Sc2ccc(Cl)cc21
inactive: [18]

Oc1cccc2cccnc12
inactive: [1]
active: [2] 15.8 µM | [6] 31.6 µM and 39.8 µM | [7] 12.6 µM | [8] 15.8 µM and 12.6 µM | [9] 10 µM | [11] 15.8 µM | [12] 12.6 µM | [13] 12.6 µM and 10 µM | [14] 10 µM | [16] 25.1 µM

CCCN1CCC[C@@H]2Cc3nc(N)ncc3C[C@H]21
inactive: [18]

CN(C)C(=O)C(CCN1CCC(O)(c2ccc(Cl)cc2)CC1)(c1ccccc1)c1ccccc1
inactive: [18]

NC12CC3CC(CC(C3)C1)C2
inactive: [18]

CCOP(=S)(OCC)Oc1cc(C)nc(C(C)C)n1
inactive: [1] | [2] | [3] | [4] | [5] | [6] | [7] | [8] | [19] | [9] | [10] | [11] | [12] | [13] | [14] | [15] | [16] | [17]

Clc1ccc(C(c2ccccc2Cl)C(Cl)Cl)cc1 (stereo unspecified)
inactive: [18]
